For 13 compounds, growth results are on record in PubChem BioAssay (NCI).

About 83,000 compounds went through this panel and 20% of them were active in at least one assay; those are over-represented in the sample as a whole.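 Results are percent growth after 48 hours of single-concentration exposure. 100 means growth as in untreated cells, lower positive values show inhibition; negative values down to -100 show cell death.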 A number with no mark means an inactive call. Active and inactive are the calls of the source. The calls were made as follows: active = growth percent below 10; inactive = the rest.

Among the test systems are NCI-H23 lung; NCI-H226 lung; NCI-H322M lung; HOP-62 NSCLC; NCI-H460 lung; HOP-92 NSCLC; NCI-H522 lung; A549/ATCC NSCLC; 786-0 renal; COLO 205 colon.
Common to all, as to experiment: NCI-60 one-dose screen, 48 h (100 = growth as untreated, 0 = no growth, -100 = all killed)
What all share (details): 10 µM unless noted

With `COc1cc2c(Oc3ccc4[nH]c(C)cc4c3F)ncnc2cc1OCCCN1CCCC1`, the growth is 84% with NCI-H23 lung; 57.3% in the assay on NCI-H226 lung; 93% in the assay with NCI-H322M lung; 79.8% with HOP-62 NSCLC; 96.7% with NCI-H460 lung; 95.9% in the assay with HOP-92 NSCLC. In addition, the growth with NCI-H522 lung is 88.3%; in the assay with A549/ATCC NSCLC, 84.5%; with 786-0 renal it was 84.6%; in the assay with COLO 205 colon it was 88.9%.

For the compound `Cc1cc(N2CCOCC2)nc(N(CCNc2ccnc3cc(Cl)ccc23)Cc2cccs2)n1`, the growth is 35.4% with NCI-H23 lung; 54.6% with NCI-H226 lung; 26.9% in the assay with NCI-H322M lung; 19.8% in the assay with HOP-62 NSCLC; 7.16% (active) with NCI-H460 lung; 15.6% in the assay with HOP-92 NSCLC. Besides, the growth in the assay with NCI-H522 lung is -21.5% (active); in the assay with A549/ATCC NSCLC, 28.7%; with 786-0 renal, -35.2% (active); with COLO 205 colon it was -69.2% (active).

As for `Cc1cc([C@@H](C)Nc2ccccc2C(=O)O)c2nc(N3CCOCC3)cc(=O)n2c1`, the growth is 54.8% in the assay with NCI-H23 lung; 55.4% in the assay on NCI-H226 lung; 39.9% with NCI-H322M lung; 37.5% with HOP-62 NSCLC; 22.6% in the assay with NCI-H460 lung; 13.7% in the assay on HOP-92 NSCLC. In addition, the growth was 42.3% in the assay with NCI-H522 lung, 32% with A549/ATCC NSCLC, 18.6% in the assay on 786-0 renal and -5.47% (active) in the assay on COLO 205 colon.

Consider `Cc1cn(-c2cc(NC(=O)c3ccc(C)c(Nc4nccc(-c5cnccn5)n4)c3)cc(C(F)(F)F)c2)cn1`, for which the growth in the assay with NCI-H23 lung was 73%; in the assay with NCI-H226 lung, 86.9%; in the assay with NCI-H322M lung, 95.3%; with HOP-62 NSCLC it was 55.9%; in the assay on NCI-H460 lung, 61.7%; in the assay on HOP-92 NSCLC, 89%. The growth was 43.1% in the assay with NCI-H522 lung, 62.5% with A549/ATCC NSCLC, 97.7% in the assay with 786-0 renal and 25.3% with COLO 205 colon.

As to `C=CCC(=O)N[C@H](/C=C/C(=O)O)Cc1ccc(-c2cc(Cl)cc(Cl)c2)cc1`, the growth in the assay with NCI-H23 lung was 92.7%; in the assay on NCI-H226 lung, 86.2%; with NCI-H322M lung it was 101%; in the assay with HOP-62 NSCLC, 82%; in the assay on NCI-H460 lung, 99.6%; with HOP-92 NSCLC, 96.4%. For the same compound, the growth in the assay on NCI-H522 lung is 70.7%; with A549/ATCC NSCLC, 76.9%; in the assay with 786-0 renal, 98.4%; in the assay on COLO 205 colon, 95.7%.

In the case of `COc1cc2c(cc1OCCCN1Cc3ccc(OCCCCC(=O)N4CCC(CCN5CCCC5)CC4)cc3C1)N=C(N)C21CCCC1`, the growth in the assay on NCI-H23 lung is 84.5%; in the assay with NCI-H226 lung, 106%; in the assay with NCI-H322M lung it was 107%; in the assay with HOP-62 NSCLC it was 79.9%; with NCI-H460 lung, 102%; in the assay with HOP-92 NSCLC it was 78.7%. Further, the growth in the assay on NCI-H522 lung was 50.7%; in the assay on A549/ATCC NSCLC, 85%; with 786-0 renal, 85.4%; in the assay on COLO 205 colon, 42.4%.

Take `CNc1ncc2cc(-c3cc(NC(=O)NCCC(C)(C)C)c(F)cc3C)c(C)nc2n1`: the growth in the assay with NCI-H23 lung was 12.8%; in the assay with NCI-H226 lung, 33.1%; in the assay on NCI-H322M lung, 4.99% (active); with HOP-62 NSCLC, 5.28% (active); with NCI-H460 lung it was 21.3%; with HOP-92 NSCLC, -44.3% (active). In addition, the growth is -5.5% (active) in the assay on NCI-H522 lung, 12.2% in the assay on A549/ATCC NSCLC, 29.8% in the assay on 786-0 renal and -34.5% (active) with COLO 205 colon.

Regarding `COc1ccc2c(CCCC(c3ccccc3)c3ccccc3)c3[n+](cc2c1OC)CCc1cc2c(cc1-3)OCO2`, the growth was -30.1% (active) with NCI-H23 lung; 2.75% (active) in the assay with NCI-H226 lung; 16.2% in the assay with NCI-H322M lung; -9.19% (active) with HOP-62 NSCLC; -53% (active) with NCI-H460 lung; -40.6% (active) in the assay on HOP-92 NSCLC. Moreover, the growth in the assay on NCI-H522 lung was -21% (active); in the assay with A549/ATCC NSCLC it was 10.2%; in the assay on 786-0 renal it was -18.7% (active); in the assay on COLO 205 colon it was -67.8% (active).

In the case of `C[C@@H](Oc1cc(-c2cnn(C3CCNCC3)c2)cnc1N)c1c(Cl)ccc(F)c1Cl`, the growth in the assay with NCI-H23 lung was -10.4% (active); in the assay with NCI-H226 lung, -11.6% (active); with NCI-H322M lung, 15.2%; in the assay on HOP-62 NSCLC it was -34.8% (active); in the assay with NCI-H460 lung it was -64.4% (active); in the assay with HOP-92 NSCLC, -51.9% (active). Further, the growth with NCI-H522 lung was -74.8% (active); in the assay on A549/ATCC NSCLC, -40.9% (active); in the assay on 786-0 renal it was -74.7% (active); in the assay with COLO 205 colon, -78.5% (active).

For `CN(c1ncccc1CNc1nc(Nc2ccc3c(c2)CC(=O)N3)ncc1C(F)(F)F)S(C)(=O)=O`, the growth was -18.1% (active) in the assay with NCI-H23 lung; 8.79% (active) in the assay on NCI-H226 lung; -11.3% (active) with NCI-H322M lung; -13.3% (active) with HOP-62 NSCLC; -36.9% (active) with NCI-H460 lung; 2.42% (active) in the assay with HOP-92 NSCLC. For the same compound, the growth is -22.4% (active) in the assay with NCI-H522 lung, 2.18% (active) with A549/ATCC NSCLC, 11.3% in the assay with 786-0 renal and -85.6% (active) with COLO 205 colon.

In the case of `COC(=O)CNC(=O)[C@@H](OC)[C@@H]1Cc2cc3cc(OC4CC(OC5CC(O)C(O)C(C)O5)C(O)C(C)O4)c(C)c(O)c3c(O)c2C(=O)[C@H]1OC1CC(OC2CC(OC3CC(C)(O)C(O)C(C)O3)C(O)C(C)O2)C(O)C(C)O1` (stereo not given in full), the growth is -16.8% (active) in the assay on NCI-H23 lung; -10% (active) in the assay with NCI-H226 lung; 15.7% with NCI-H322M lung; 21.6% in the assay on HOP-62 NSCLC; 9.15% (active) in the assay on NCI-H460 lung; 9.61% (active) in the assay with HOP-92 NSCLC. The growth was -19% (active) in the assay on NCI-H522 lung, 7.82% (active) in the assay on A549/ATCC NSCLC, -2.99% (active) in the assay with 786-0 renal and -17.6% (active) in the assay on COLO 205 colon.

Consider `CCOC(=O)C1=C(C)N=C2Sc3cccc(OC)c3N2[C@H]1c1ccccn1`, for which the growth in the assay on NCI-H23 lung was 86.9%; with NCI-H226 lung, 84.9%; in the assay with NCI-H322M lung, 96.4%; with HOP-62 NSCLC it was 80.6%; with NCI-H460 lung it was 105%; in the assay on HOP-92 NSCLC it was 93.3%. Also, the growth with NCI-H522 lung is 81.2%; in the assay on A549/ATCC NSCLC it was 94%; in the assay on 786-0 renal it was 113%; in the assay on COLO 205 colon it was 103%.

Regarding `Cc1ccc(F)c(NC(=O)Nc2ccc(-c3cccc4[nH]nc(N)c34)cc2)c1`, the growth was 9.14% (active) in the assay with NCI-H23 lung; 57.6% in the assay on NCI-H226 lung; 21.5% with NCI-H322M lung; -7.49% (active) with HOP-62 NSCLC; 10.2% in the assay on NCI-H460 lung; 63.8% with HOP-92 NSCLC. In addition, the growth in the assay on NCI-H522 lung is -23.3% (active); in the assay on A549/ATCC NSCLC, -50.5% (active); with 786-0 renal it was 36.4%; in the assay with COLO 205 colon, -48.7% (active).
